Source: PubChem BioAssay (Sanford-Burnham Center for Chemical Genomics)
Sampled rows, rich in hits. Any-hit rate of the full collection: about 4%.
TROY NFkB inh – inhibitors of TROY-dependent NF-kB signaling; Q293 LMP1-TROYcd NF-kB luciferase reporter, 4 h; inhibition, % at 10 µM; actives 0.98% (n = 360,000); AID 1347056;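 active = compounds whose plate-normalised and pattern-corrected inhibition of the luciferase reporter signal at the single screening dose is 50% or more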
HIF-2a inh – blocks HIF-2a reporter activity. inhibition, % at 18.8 µM. actives 0.72% (n = 360,000). 786-0 RCC cells HIF-2a reporter, luciferase luminescence, overnight. AID 624352;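 active = inhibition of the luminescence signal of 40% or more relative to plate controls, in a single-dose primary screen at 18.75 µM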
TWEAK-Fn14 inh – TWEAK-Fn14 signaling inhibition; TWEAK-stimulated Fn14 reporter cells, luciferase luminescence, 8 h; inhibition, % at 10 µM; actives 2% (n = 360,000); AID 1159606; in the data active = inhibition above about 50%
Peg3 prom inh – reduces Peg3 promoter-driven luciferase expression in HeLa; HeLa PEG-Prom luciferase reporter, luminescence, overnight; inhibition, % at 20 µM; actives 1.7% (n = 360,000);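 active = inhibition of at least 50% at 20 µM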
KKLEB tox – reduces viability of KKLEB cystic fibrosis airway cells. activity change (cytotoxicity), % at 5 µM. KKLEB CF airway cells viability, ATPlite luminescence, overnight; active compounds read low; cells stimulated with P. aeruginosa culture filtrate. AID 602141. actives 0.36% (n = 360,000);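 active = corrected activity change at or below -50% at 5 µM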
CF NFkB block – cystic fibrosis NF-kB activation inhibition; inhibition, % at 5 µM; actives 0.86% (n = 360,000); KKLEB NF-kB-GFP reporter, PAF-induced, GFP fluorescence overnight;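 active = at least 50% inhibition at 5 µM, scaled per plate between neutral and stimulator controls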;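 also: PAF is a Pseudomonas aeruginosa culture filtrate used as stimulus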
Hits are given with their value; - = inactive; . = not tested or not shown.

SMILES | TROY NFkB inh | HIF-2a inh | TWEAK-Fn14 inh | Peg3 prom inh | KKLEB tox | CF NFkB block
N=c1c2c(-c3ccccc3)c(-c3ccccc3)n(Cc3ccco3)c2ncn1Cc1ccco1 | . | - | - | 105 | - | -
Cc1ccccc1N/C(SCc1ccc(Cl)cc1)=C(/C#N)C(=O)NCc1ccco1 | - | - | - | - | - | -
C[C@@H]1C[C@H]2[C@@H]3C[C@H](F)C4=CC(=O)C=C[C@]4(C)[C@@]3(F)[C@@H](O)C[C@]2(C)[C@@]1(O)C(=O)COC(=O)C(C)(C)C | - | - | - | - | - | 76
COc1cccc(C(=O)Nc2cc(OC)ccc2NC(=O)c2ccco2)c1 | - | - | 56 | - | - | -
Cc1ccc(C(=O)Nc2cccc(C(=O)NCc3ccccc3)c2)o1 | - | - | - | - | - | -
C1CCCCCC(NCCN2CCNCC2)CCCCC1 | - | - | - | 101 | - | -
CC1C(=O)C(C)C(c2cc(Br)ccc2O)NC1c1cc(Br)ccc1O (configuration not stated) | 63.4 | - | - | - | - | -
O=C1c2ccccc2C(=O)N1CCCn1c2ccc(Cl)cc2c2nc3ccccc3nc21 | - | - | - | - | - | -
COc1cc(C(=O)Nc2nc3ccc(C)cc3s2)ccc1OCc1c(C)noc1C | - | - | 50.4 | - | - | -
CN(CC(=O)Nc1ccc(F)c(F)c1F)C(=O)c1ccc(-n2cncn2)c([N+](=O)[O-])c1 | - | - | - | - | - | -
O=C(CCl)NNC(=O)c1c(O)c2ccccc2[nH]c1=O | - | - | - | 58.4 | - | -
CCOc1cccc2sc(N(CCCN(C)C)C(=O)c3ccc(C(=O)c4ccccc4)cc3)nc12 | - | - | 92.2 | - | - | -
C=CCn1c(SCC(=O)c2[nH]c(C)c(C(=O)OCC)c2C)nc2scc(-c3ccc(OC)cc3)c2c1=O | - | - | - | 54 | - | -
Oc1ccc(C[C@H]2CNC(=S)N2C[C@H]2CCCN2C[C@H](Cc2ccccc2)N2C[C@H](Cc3ccc(O)cc3)N(CC3CCCCCC3)C2=S)cc1 | - | - | - | 76 | - | -
COc1cccc(/C=N/NC(=O)c2nc(-c3ccccc3)cc(-c3ccccc3)n2)c1O | - | - | 51.0 | - | - | -
CCC(Sc1nc2n[nH]c(C)c2c(=N)n1-c1cccc(Cl)c1)C(=O)NCCOC (configuration not stated) | - | - | - | - | - | -
COc1cc(/C=C/C2=NNC(=O)CC2)cc(OC)c1OC | - | - | - | 61 | - | -
O=C(OCc1nc2ccc(Cl)cc2n1CCO)c1ccc(O)cc1 | 77 | - | 67 | - | - | -
CC(C)Cc1ccc(CN2CCCC(NC(=O)CCN3CCCCC3=O)C2)cc1 (configuration not stated) | - | - | - | - | - | -
CCOc1ccc(CNC(=O)C2CCCN(S(=O)(=O)N3CCC(C)CC3)C2)cc1OC (configuration not stated) | - | - | - | - | - | -
O=C(C[C@H]1C/C=C\C[C@H](NC(=O)OCC2c3ccccc3-c3ccccc32)C(=O)OC[C@H](Cc2ccccc2)NC1=O)N[C@H](CO)Cc1ccccc1 | - | - | - | 75 | - | -
COc1ccc2sc(N(CCN(C)C)C(=O)/C=C/c3cccs3)nc2c1 | - | - | - | - | - | -
Nc1nc(SCC(=O)C23CC4CC(CC(C4)C2)C3)n[nH]1 | . | - | 72 | - | - | -
Cc1ccccc1/C=N/NC(=O)CSc1nc2ccccc2o1 | - | - | 65 | - | - | -
CCCc1nc2ccccc2c(C(=O)OCC(=O)Nc2cccc(S(=O)(=O)N3CCOCC3)c2)c1CC | - | - | 60.7 | 53.0 | - | -
SMILES | TROY NFkB inh | HIF-2a inh | TWEAK-Fn14 inh | Peg3 prom inh | KKLEB tox | CF NFkB block
NC(=S)NN=C1c2ccccc2-c2c(F)c(F)c(F)c(F)c21 | - | - | - | 96.5 | - | -
COc1cccc(C(=O)Nc2ccc(NC(=O)C(C)(C)C)cn2)c1 | 65 | - | 75 | - | - | -
CC(C)N(C(=O)CSc1ncnc2sc(-c3ccccc3)cc12)C(C)C | - | - | - | - | - | -
Oc1c(C(Nc2cccc(C(F)(F)F)c2)c2ccncc2)ccc2cccnc12 (configuration not stated) | - | - | 52 | - | - | -
COC(C(=O)C(O)C(C)O)C1Cc2cc3cc(OC4CC(OC5CC(O)C(O)C(C)O5)C(O)C(C)O4)c(C)c(O)c3c(O)c2C(=O)C1OC1CC(OC2CC(OC3CC(O)C(OC)C(C)O3)C(O)C(C)O2)C(O)C(C)O1 (configuration not stated) | - | - | 85 | 100 | - | 90
COc1ccc([C@@]23Oc4cc(OC)cc(OC)c4[C@]2(O)[C@H](O)[C@H](C(=O)N(C)C)[C@H]3c2ccccc2)cc1 | - | 55.7 | 87.4 | 96.8 | - | 59.6
O=C(CCn1c2c(c3ccccc31)CCCC2)NNC(=O)c1ccccc1Cl | - | - | 64.6 | - | - | -
O=C(CSCC(=O)N1CCCc2ccccc21)Nc1nc(-c2ccccc2)cs1 | - | - | 52.2 | - | - | -
COc1ccc(NC(=O)c2ccccc2F)cc1Cl | - | - | - | - | - | -
CC[C@]12c3[nH]c4ccc(OC)cc4c3CCN1C(=O)C(CC(=O)NCC13CC4CC(CC(C4)C1)C3)C[C@@H]2C(=O)N1CCN(C(=O)C2CC2)CC1 (some centres not stated) | - | - | - | - | - | -
COc1cccc(NC(=O)CSc2nc3c(sc4ccccc43)c(=O)n2CCN(C)C)c1 | - | - | - | - | - | -
CC(=O)Nc1ccc(NC(=O)c2cccc(C(=O)OC(C)C)n2)cc1 | - | - | - | - | - | -
Cc1cccc(C)c1-n1nnnc1C1(C)CCC(=O)N1C1CCN(Cc2ccccc2)CC1 (configuration not stated) | - | - | - | . | . | .
COC(=O)c1cn[nH]c1NC(=S)Nc1ccccc1C | - | - | - | - | - | -
COC(=O)c1ccc(C2c3[nH]c4ccccc4c3C[C@H]3C(=O)N(C4CC4)CC(=O)N23)cc1 (some centres not stated) | - | - | - | - | - | -
Cc1cc(C(=O)N/N=C/c2cn(C)nc2C)c2ccccc2n1 | - | - | - | - | - | -
Nc1ccc(C(=O)OCC(=O)Nc2ccc([N+](=O)[O-])cc2C(F)(F)F)cc1 | - | - | - | - | - | -
COc1ccccc1NC(=O)Nc1nc(C(N)Cc2ccc(Cl)cc2)cs1 (configuration not stated) | - | - | - | 106.2 | - | -
C=CCSc1nc(-c2ccccc2)c(C#N)c(=O)[nH]1 | - | - | - | - | - | -
Cc1cc(C)nc(-n2nc(C)c(Sc3ccc(F)cc3)c2N)n1 | - | - | - | - | - | -
COc1ccc2cnn(CCOc3ccccc3)c(=O)c2c1OC | - | - | 51 | - | - | -
CCOC(=O)C[C@H]1c2cc(F)ccc2S(=O)(=O)N1Cc1ccc(OC)cc1 | - | - | - | - | - | -
CC(C)(C)c1ccc(C(=O)/C=C2\NC(=O)CS2)cc1 | - | - | - | - | - | -
CCC(=O)N1CCc2cc(Br)cc(S(=O)(=O)NCCN3CCCCC3CC)c21 (configuration not stated) | - | - | - | - | - | -
CC1=NOC(=O)/C1=C/c1ccc(-c2ccc(Cl)cc2)o1 | 77.7 | - | 73.5 | 102.3 | - | -
